Compound activity: PubChem BioAssay, National Center for Advancing Translational Sciences (NCATS)
HT1080-NT tox = kills 2HG-producing HT-1080-NT fibrosarcoma cells; 360,000 tested, 1.6% active; HT-1080-NT fibrosarcoma viability, CellTiter-Glo ATP luminescence, 48 h; Potency, µM (highest dose often 46.1 µM), inactives show at the highest dose activity, negative = less viability, most hits filed as cytotoxic;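 further: NT is the 2HG producing partner of a matched IDH1 knockdown line; potency means the concentration at half of the fitted maximal effect; 0% = DMSO-treated cells and -100% = media-only wells without cells; nearly all actives have a fitted effect of over 55% in size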
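Read-out is CellTiter-Glo luminescence after 10 minutes at room temperature, following 48 hours' compound treatment of HT-1080-NT cells (750 cells/well, RPMI, 5% FBS, 37 degrees C).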
IL1B secr inh = inflammasome signaling inhibition, IL-1 beta readout | THP-1 LPS/ATP IL-1B secretion, AlphaLISA, 16 h; active compounds read low | 360,000 tested, 4.7% active | activity change, % at 57.5 µM | AID 743279; in the data active means activity change below about -50%; inconclusive means mostly about -30% to -49%
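THP-1 cells pretreated 1 hr with compounds (up to 57.5 uM final), then stimulated with LPS (250 ng/mL final) plus ATP (1.25 mM final); secreted IL-1B measured by AlphaLISA after 16 hr, decreased signal indicating inhibition.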
TDP1 cell noCPT = qHTS for Inhibitors of human tyrosyl-DNA phosphodiesterase 1 (TDP1): qHTS in cells in absence of CPT. Potency, µM (titrated, usually from 46.2 µM), inactives show at the top dose activity change, negative = growth inhibition, hits mostly inhibitors. 420,000 tested, 15% active. AID 686978, 2013. DT40 Tdp1-/- hTDP1 cells, no CPT, ATP luminescence, 48 h; further: potency means the concentration at half of the fitted maximal effect; nearly all actives have a fitted effect of over 55% in size
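Growth kinetics read by CellTiter-Glo luminescence after ≥48 hr at 37 °C. Cells: DT40 Tdp1-/- stably carrying human TDP1, 400 per well, compound exposure in the absence of CPT (DMSO vehicle).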
HT1080 IDH1KD tx = kills HT-1080 cells with IDH1 knockdown. Potency, µM (titrated, usually from 46.1 µM), without a hit: at the top dose activity, negative = toxicity, most hits filed as cytotoxic. HT-1080 IDH1 knockdown viability, ATP luminescence, 48 h. 360,000 tested, 2% active. AID 686971;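 further: potency means the concentration at half of the fitted maximal effect; 0% = DMSO wells and -100% = cell-free medium wells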
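Assay cells: HT-1080 with IDH1 knockdown, 750 per well, RPMI/5% FBS. Exposure: 48 h at 37 °C following 2 h pre-incubation. Read: CellTiter-Glo luminescence; fitted concentration-response, curve class assigned.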
DT40 TDP1 CPT = growth inhibition of DT40 Tdp1-/-;hTDP1 cells with camptothecin (screen for TDP1 inhibitors); 420,000 tested, 12% active; chicken DT40 Tdp1-/-;hTDP1 cells + 20 nM CPT, ATP luminescence, 48 h; Potency, µM (titrated, usually from 46.2 µM), inactives show at the top dose activity change, negative = growth inhibition, actives largely listed as inhibitors; AID 686979; further: potency means the concentration at half of the fitted maximal effect; nearly all actives have a fitted effect of over 55% in size
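Cell growth measured by CellTiter-Glo luminescence after a minimum 48 h, 37 C compound exposure with 20 nM CPT in Tdp1-knockout DT40 cells stably expressing hTDP1, seeded 400/well; qHTS titration format.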
Active calls of the source: *; ? = inconclusive; · = not tested or not shown; [ ] = another dose, or the depositor's remark. In the library only some 19% were active in any assay of this set; here they are far more common. Unless noted, the call rests on the fitted dose curve; in most records, active means well fitted curve in the direction sought with a large enough effect; inconclusive means small, poorly fitted or top-dose-only effect, or another doubt; inactive means no such curve, though single readings can be large; an effect the other way counts as inactive or inconclusive. Unless noted, on the % scale 0 is the no-effect control and ±100 the full control effect.

SMILES	HT1080-NT tox	IL1B secr inh	TDP1 cell noCPT	HT1080 IDH1KD tx	DT40 TDP1 CPT
COCCNC(=O)c1cc(-c2cccs2)on1	-10%	20	23µM*	-28%	?
CCCCN1C(=S)NC[C@@H]1c1ccccc1	15%	10	-19%	2%	-14%
CC(=O)C[C@@H]1OC[C@H](Cc2ccccc2)N1S(=O)(=O)c1ccc(C)cc1	-23%	?	?	-18%	?
CCN(CC)C(=O)CSc1nc(-c2ccc(C)cc2)nc2c1Cc1c(CO)cnc(C)c1O2	·	·	8.2µM*	·	9.2µM*
O=C(COc1cccc2c1CCN(Cc1ccc(Cl)cc1)C2=O)N1CCOCC1	0%	?	?	-23%	?
c1ccc(Nc2nc(Nc3ccccc3)nc(-n3cccn3)n2)cc1	·	·	5µM*	·	7.1µM*
O=C(Nc1ccncc1)c1ccc2c(c1)C(=O)N(C1CCCCC1)C2=O	-14%	30	23µM*	?	18µM*
CCSCc1nnc(SCC(=O)c2ccc(OC)cc2)n1C	13%	14	?	14%	-20%
CCN(CC)S(=O)(=O)c1cccc(-c2cn3cc(C)ccc3n2)c1	-16%	-22	18µM*	-29%	21µM*
COc1ccc(OC)c(C(C)NC(C)=O)c1 (stereo unspecified)	1%	-4	1%	-6%	-6%
CCOC(=O)c1[nH]c2c(c1Cc1ccccc1)C(=O)CC(c1ccc(OC)cc1)C2 (stereo unspecified)	·	·	21µM*	·	21µM*
O=CN1CCN(c2c([N+](=O)[O-])c(=O)oc3ccccc23)CC1	-1%	12	?	0%	-18%
COc1ccc(C(=O)Nc2ccc(C3CC3(Cl)Cl)cc2)cc1 (stereo unspecified)	-1%	-21	?	?	-18%
CC(Sc1ccc(S(=O)(=O)N2CCCCCC2)cn1)C(N)=O (stereo unspecified)	-8%	18	-20%	-1%	-14%
COc1ccccc1-n1cnnc1SC(C)C(=O)Nc1ccc(NC(C)=O)cc1 (stereo unspecified)	4%	-3	9%	0%	3%
Cc1ccc(OCC(=O)Nc2ccccc2OCc2cc(=O)n3ccccc3n2)cc1C	·	·	-17%	·	-15%
Cc1c(C(=O)NCCC2=CCCCC2)sc2ncnc(N3CCCCC3C)c12 (stereo unspecified)	-16%	-80*	-19%	-19%	?
COc1ccc(N2CCN(CCNC(=O)C3CCN(S(=O)(=O)c4cccs4)CC3)CC2)cc1	8%	9	?	-1%	?
O=C1NCCCc2c1oc1cc(Br)c(O)c(Br)c21	-18%	?	?	-25%	16µM*
COC(=O)CC1Oc2ccccc2-n2cc(-c3ccc(Cl)cc3)nc21 (stereo unspecified)	·	·	1.8µM*	·	7.3µM*
COCCNC(=O)Cn1nc(-c2ccccc2C)ccc1=O	-3%	?	6%	-5%	-15%
O=C(/C=C/c1ccco1)N1CCc2ccccc21	?	-27	?	?	?
O=[N+]([O-])c1ccc2cccnc2c1	5%	17	-12%	3%	5%
Cc1ccc(/C=N/Nc2nc3ccccc3s2)o1	-8%	?	?	-10%	?
CN(Cc1cn(-c2ccccc2)nc1-c1ccc(Cl)cc1)C(=O)CCC(=O)O	0%	87	-10%	-3%	-10%
CN1/C(=C\C(=O)Nc2cccnc2)c2ccccc2CC1(C)C	1%	6	10µM*	10%	18µM*
CC(=O)C12CCCCC1CC1[C@@H]3CC(C)C4=CC(=O)CC[C@]4(C)C3CC[C@@]12C (stereo partly specified)	19%	11	15µM*	?	?
